According to PubChem BioAssay (EPA / NIEHS):
Where a structure was tested more than once in an assay, its records may differ in their call. Activity calls are given as the source filed them. Rule for the calls: active = hit-call score of the fitted dose curve at least 0.9, where 1 is the maximum; inactive = score below 0.9.

Read-out: Interleukin-1 alpha (IL1a), IL1A (gene 3552)
Assay: BSK_LPS_IL1a: BioMAP Diversity Plus: LPS Assay for Interleukin-1 alpha (IL1a) Biomarker Activity (AID 2283080)
Conditions: primary human HUVEC with PBMC; actives raise or lower the signal
How it was run: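 Human umbilical vein endothelial cells co-cultured with peripheral blood mononuclear cells were LPS-stimulated and exposed to test chemicals for 24 h. IL-1 alpha was quantified by ELISA, with bidirectional curve fitting against DMSO as the negative control and baseline.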

SMILES | outcome | AC50
O=C(O)C(Cl)(Cl)Cl | inactive | –
Oc1cccc2cccnc12 | inactive | –
CC(=O)OC(c1ccccc1)C(Cl)(Cl)Cl (centres undefined) | inactive | 17.6 µM (active)
C[C@]12CCC(=O)C[C@@H]1CC[C@@H]1[C@@H]2CC[C@]2(C)[C@@H](O)CC[C@@H]12 | inactive | –
COP(=S)(OC)Oc1ccc(Sc2ccc(OP(=S)(OC)OC)cc2)cc1 | – | 31 µM (active)
C(=NC1CCCCC1)=NC1CCCCC1 | – | 29.4 µM (active)
COc1cc(OC)nc(NC(=O)NS(=O)(=O)c2ncccc2C(=O)N(C)C)n1 | inactive | –
CC12CC1(C)C(=O)N(c1cc(Cl)cc(Cl)c1)C2=O (centres undefined) | inactive | –
COC(=O)c1sccc1S(=O)(=O)NC(=O)Nc1nc(C)nc(OC)n1 | inactive | –
C=C(C)C(=O)[O][Sn]([CH2]CCC)([CH2]CCC)[CH2]CCC | – | 0.148 µM (active)
CC(C)(C)c1cc(O)ccc1O | – | 14.5 µM (active)
CC(C)(c1ccccc1)c1ccc(O)c(C(C)(C)c2ccccc2)c1 | – | 11.1 µM (active)
CCCCCCCCc1ccc(O)cc1 | – | 31 µM (active)
O=C(Nc1ccc2[nH]ccc2c1)c1cc2cc(F)ccc2n1Cc1cccc(F)c1 | – | 7.97 µM (active)
O=C(OC1CCCCC1)c1ccccc1C(=O)OC1CCCCC1 | – | 20.9 µM (active)
C=CC(=O)OCCCCCC(C)C | inactive | –
CC(C)(C)CC(C)(C)c1ccc(O)cc1 | – | 8.47 µM (active)

SMILES | outcome | AC50
CCNc1nc(NC(C)(C)C)nc(SC)n1 | inactive | –
CC(=O)[O][Hg][c]1ccccc1 | – | 1.25 µM (active)
Nc1cccc2ccccc12 | inactive | –
ClCC(Cl)CCl | inactive | –
CCOP(=S)(OCC)Oc1nc(Cl)c(Cl)cc1Cl | inactive | –
CCOP(=S)(OCC)SCSP(=S)(OCC)OCC | inactive | –
CCOP(=S)(OCC)SCCS(=O)(=O)CC | inactive | –
CCOP(=S)(OCC)Oc1ccc(S(C)=O)cc1 (centres undefined) | inactive | –
COC[C@H](C)N(C(=O)CCl)c1c(C)csc1C | inactive | –
ClC(Cl)=C(Cl)C(Cl)=C(Cl)Cl | – | 31 µM (active)
COC(=O)Cc1ccccc1 | inactive | –
O=[N+]([O-])c1ccc(O)c([N+](=O)[O-])c1 | inactive | –
Nc1ncc([N+](=O)[O-])s1 | inactive | –
NC(=S)Nc1ccccc1 | inactive | –
CCC(C)(C)c1ccc(O)c(C(C)(C)CC)c1 | – | 14.3 µM (active)
O=C(O)CCC(F)(C(F)(F)F)C(F)(F)F | inactive | –
CCCCC(CC)CO[N+](=O)[O-] (centres undefined) | inactive | –

Read-out: Monocyte Chemoattractant Protein-1 (MCP1), CCL2 (gene 6347)
Assay: BSK_LPS_MCP1: BioMAP Diversity Plus: LPS Assay for Monocyte Chemoattractant Protein-1 (MCP1) Biomarker Activity (AID 2283081);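 for AC50: co-culture stimulated with LPS; secreted MCP-1 protein quantified by ELISA in culture supernatant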
Conditions: primary human HUVEC with PBMC; actives raise or lower the signal
How it was run: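 HUVEC plus PBMC co-culture (human primary cells, LPS system) exposed to test chemical for 24 h; MCP-1 measured by ELISA. Bidirectional curve fitting against DMSO baseline; parallel SRB total-protein staining flags overt cytotoxicity.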

SMILES | outcome | AC50
O=C(O)C(Cl)(Cl)Cl | inactive | –
Oc1cccc2cccnc12 | inactive | –
CC(=O)OC(c1ccccc1)C(Cl)(Cl)Cl (centres undefined) | inactive | –
C[C@]12CCC(=O)C[C@@H]1CC[C@@H]1[C@@H]2CC[C@]2(C)[C@@H](O)CC[C@@H]12 | – | 26 µM (active)
COP(=S)(OC)Oc1ccc(Sc2ccc(OP(=S)(OC)OC)cc2)cc1 | – | 12.5 µM (active)
C(=NC1CCCCC1)=NC1CCCCC1 | – | 30 µM (active)
COc1cc(OC)nc(NC(=O)NS(=O)(=O)c2ncccc2C(=O)N(C)C)n1 | inactive | –
CC12CC1(C)C(=O)N(c1cc(Cl)cc(Cl)c1)C2=O (centres undefined) | inactive | –
COC(=O)c1sccc1S(=O)(=O)NC(=O)Nc1nc(C)nc(OC)n1 | inactive | –
C=C(C)C(=O)[O][Sn]([CH2]CCC)([CH2]CCC)[CH2]CCC | – | 0.331 µM (active)
CC(C)(C)c1cc(O)ccc1O | – | 13 µM (active)
CC(C)(c1ccccc1)c1ccc(O)c(C(C)(C)c2ccccc2)c1 | – | 10.1 µM (active)
CCCCCCCCc1ccc(O)cc1 | – | 37.4 µM (active)
O=C(Nc1ccc2[nH]ccc2c1)c1cc2cc(F)ccc2n1Cc1cccc(F)c1 | – | 10.4 µM (active)
O=C(OC1CCCCC1)c1ccccc1C(=O)OC1CCCCC1 | – | 27.9 µM (active)
C=CC(=O)OCCCCCC(C)C | inactive | –
CC(C)(C)CC(C)(C)c1ccc(O)cc1 | – | 10.5 µM (active)

SMILES | outcome | AC50
CCNc1nc(NC(C)(C)C)nc(SC)n1 | inactive | –
CC(=O)[O][Hg][c]1ccccc1 | – | 1.7 µM (active)
Nc1cccc2ccccc12 | inactive | –
ClCC(Cl)CCl | inactive | –
CCOP(=S)(OCC)Oc1nc(Cl)c(Cl)cc1Cl | inactive | –
CCOP(=S)(OCC)SCSP(=S)(OCC)OCC | inactive | –
CCOP(=S)(OCC)SCCS(=O)(=O)CC | inactive | –
CCOP(=S)(OCC)Oc1ccc(S(C)=O)cc1 (centres undefined) | inactive | –
COC[C@H](C)N(C(=O)CCl)c1c(C)csc1C | inactive | –
ClC(Cl)=C(Cl)C(Cl)=C(Cl)Cl | inactive | –
COC(=O)Cc1ccccc1 | inactive | –
O=[N+]([O-])c1ccc(O)c([N+](=O)[O-])c1 | inactive | –
Nc1ncc([N+](=O)[O-])s1 | inactive | –
NC(=S)Nc1ccccc1 | inactive | –
CCC(C)(C)c1ccc(O)c(C(C)(C)CC)c1 | – | 25.1 µM (active)
O=C(O)CCC(F)(C(F)(F)F)C(F)(F)F | inactive | –
CCCCC(CC)CO[N+](=O)[O-] (centres undefined) | inactive | –
